Source: PubChem BioAssay (several laboratories)
Only some compounds are listed: those with a hit (about 2.2% of all), similar ones and a draw of the others.
Ba/F3 V617F tox: lowers viability of Ba/F3 cells expressing EpoR and JAK2V617F | ATP luminescence | inhibition, % at 5.6 µM | 220,000 compounds, 1.1% hits | AID 1446;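 active = inhibition above the campaign mean plus 3 SD over all tested compounds, cut at about 24% in these data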;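 also: cytokine-independent growth of Ba/F3 cells driven by EpoR plus mutant JAK2; 0% = DMSO-treated cells and 100% = JAK inhibitor I control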
APP 5UTR inh: APP translation inhibition; SH-SY5Y APP 5'UTR-luciferase reporter, luminescence; inhibition, % at 2 µM; 190,000 compounds, 0.82% hits;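 active = inhibition above a set limit, derived from the sample mean plus 3 SD, cut at about 45% in these data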
IEC-6 cytotox: counter-screen for KLF5 inhibitors: cytotoxicity in IEC-6 cells; 290,000 compounds, 0.78% hits; AID 1825; inhibition, % at 5 µM; IEC-6 cytotoxicity, luminescence viability; in the data active = inhibition above about 22%;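 also: 0% = plate median of test compound wells and 100% = cytotoxic reference compound wells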
KLF5 inhibitor: suppresses KLF5 promoter-driven expression; DLD-1 KLF5 promoter-luciferase reporter, luminescence; inhibition, % at 5 µM; 290,000 compounds, 0.23% hits;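 active = inhibition above a per-plate limit of that plate's mean compound inhibition plus 3 SD, cut at about 60% in these data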;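 also: 0% = DMSO wells and 100% = LY294002 at 200 µM; higher means less KLF5 promoter-driven luciferase light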
BaF3 parental: parental Ba/F3 viability inhibition as JAK2V617F counter-screen | CellTiter-Glo ATP luminescence | inhibition, % at 5.6 µM | 220,000 compounds, 1.1% hits;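 active = inhibition above a per-campaign cutoff, the mean inhibition of all tested compounds plus 3 SD, cut at about 27% in these data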;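 also: 0% = DMSO wells and 100% = JAK Inhibitor I control wells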
aSyn UTR inh: 5' untranslated region of α-synuclein, MLPCN primary screen. alpha-synuclein 5'UTR reporter, inhibitor activity. inhibition, % (tested at 7.5 µM). 300,000 compounds, 0.82% hits. AID 1813; in the data active = inhibition above about 60%;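 also: H4 neuroglioblastoma cells stably carrying SNCA 5'UTR luciferase fusion; 0% = DMSO wells and 100% = positive control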
BaF3 parental 2: counter-screen for JAK2V617F inhibitors: parental Ba/F3 viability inhibitors; shares compounds with Ba/F3 V617F tox; CellTiter-Glo luminescence; cells kept alive by added IL-3; inhibition, % at 5.6 µM; 580 compounds, 31% hits; AID 1520;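 active = cell growth inhibition above the hit limit set in the earlier mutant JAK2 cell screen, cut at about 27% in these data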;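 also: plate controls were DMSO-treated cells for no effect and JAK Inhibitor I control wells for full effect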
JAK2V617F conf: Ba/F3 EpoR-JAK2V617F viability loss, confirmation | shares compounds with Ba/F3 V617F tox | CellTiter-Glo luminescence | inhibition, % at 5.6 µM | 580 compounds, 66% hits | AID 1521;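 active = mean inhibition above the hit cutoff derived in the earlier primary screen, cut at about 25% in these data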;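 also: 0% = DMSO-treated cells and 100% = JAK inhibitor I control wells; higher means lower luminescence from reduced cell ATP and viability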
Numbers without * were called inactive.

How did CCCOc1ccc2ccccc2c1/C=N/n1c(C)nnc1-n1nc(C)cc1C do in these assays?
Ba/F3 V617F tox: 24*; APP 5UTR inh: 9; IEC-6 cytotox: 12; KLF5 inhibitor: -9; BaF3 parental: 26; aSyn UTR inh: 35; BaF3 parental 2: 55*; JAK2V617F conf: 66*

How did O=C(NC1=C(Nc2ccc(F)cc2)C(=O)c2ccccc2C1=O)c1ccc(Cl)cc1 do in these assays?
Ba/F3 V617F tox: -3; APP 5UTR inh: 5; IEC-6 cytotox: 4; KLF5 inhibitor: 0; BaF3 parental: -1; aSyn UTR inh: -57

Results for O=C(NCCCCCCNC(=O)c1ccc(Br)s1)c1ccc(Br)s1 ?
Ba/F3 V617F tox: 37*; APP 5UTR inh: 10; IEC-6 cytotox: -4; KLF5 inhibitor: -34; BaF3 parental: -1; aSyn UTR inh: -108; BaF3 parental 2: -2; JAK2V617F conf: 20

Results for N/C(=N\OC(=O)CCCc1ccccc1)c1ccccc1Cl ?
IEC-6 cytotox: 6; KLF5 inhibitor: -20; aSyn UTR inh: -98

Results for CCOc1ccccc1N1CCN(C(=O)NCc2ccc(C)cc2)CC1 ?
IEC-6 cytotox: -2; KLF5 inhibitor: -7; aSyn UTR inh: -3

What do the screens show for `FC(F)(F)c1n[nH]c(=S)n1/N=C/c1ccco1`?
Ba/F3 V617F tox: 35*; APP 5UTR inh: 11; IEC-6 cytotox: -4; KLF5 inhibitor: 6; BaF3 parental: 0; aSyn UTR inh: 9; BaF3 parental 2: -8; JAK2V617F conf: -10

What do the screens show for `Oc1ccc(-c2csc(Nc3ncccn3)n2)cc1O`?
Ba/F3 V617F tox: 37*; APP 5UTR inh: 31; IEC-6 cytotox: 2; KLF5 inhibitor: -162; BaF3 parental: 8; aSyn UTR inh: -178; BaF3 parental 2: 28*; JAK2V617F conf: 91*

What do the screens show for `Fc1cccc(/C=N/Nc2nncc3ccccc23)c1`?
IEC-6 cytotox: 19; KLF5 inhibitor: -37; aSyn UTR inh: -13

What do the screens show for `C/C(CC(=O)Nc1ccc2ccccc2c1)=N\NC(=O)c1ccc(O)c(O)c1`?
IEC-6 cytotox: 5; KLF5 inhibitor: 5; aSyn UTR inh: -25

How did CCc1ccc(NC(=O)c2noc3c2CCc2ccccc2-3)cc1 do in these assays?
Ba/F3 V617F tox: 61*; APP 5UTR inh: -1; IEC-6 cytotox: 3; KLF5 inhibitor: -31; BaF3 parental: 24; aSyn UTR inh: -95; BaF3 parental 2: -3; JAK2V617F conf: -13

Results for CC1=CC(C)(C)Nc2ccc(OC(=O)c3ccco3)cc21 ?
Ba/F3 V617F tox: 43*; APP 5UTR inh: 37; IEC-6 cytotox: -4; KLF5 inhibitor: -12; BaF3 parental: 0; aSyn UTR inh: 13; BaF3 parental 2: 37*; JAK2V617F conf: 83*

Results for CC(C)CNC(=O)C(=O)NCC1OCCCN1S(=O)(=O)c1ccc2c(c1)OCCO2 (centres undefined) ?
IEC-6 cytotox: 0; KLF5 inhibitor: -18; aSyn UTR inh: 3

What do the screens show for `CCCOC(=O)c1ccc(NC(=O)Cc2cccs2)cc1`?
IEC-6 cytotox: -7; KLF5 inhibitor: -34; aSyn UTR inh: -50

What do the screens show for `CC(C)[C@H](NC(=O)[C@@H]1Cc2ccccc2CN1C(=O)OC(C)(C)C)C(=O)NCC1CCCO1` (some centres undefined)?
IEC-6 cytotox: 2; KLF5 inhibitor: -12; aSyn UTR inh: -2

Results for CN1CCN(Cc2cc(COCc3ccccc3)c3cccnc3c2O)CC1 ?
Ba/F3 V617F tox: 38*; APP 5UTR inh: 72*; IEC-6 cytotox: 5; KLF5 inhibitor: 20; BaF3 parental: 16; aSyn UTR inh: 99*; BaF3 parental 2: 5; JAK2V617F conf: 29*

What do the screens show for `CC(C)N(CCNC(=O)COc1ccc2oc3c(c2c1)CCCC3)C(C)C`?
IEC-6 cytotox: 3; KLF5 inhibitor: -50; aSyn UTR inh: 3

How did COC(=O)c1ccc(C#Cc2ccccc2)o1 do in these assays?
Ba/F3 V617F tox: -5; IEC-6 cytotox: 2; KLF5 inhibitor: -43; BaF3 parental: -1; aSyn UTR inh: -53

What do the screens show for `CCn1c(SCC(=O)Nc2ccccc2-c2ccccc2)nnc1-c1ccoc1C`?
Ba/F3 V617F tox: 52*; APP 5UTR inh: 1; IEC-6 cytotox: -2; KLF5 inhibitor: -13; BaF3 parental: 1; aSyn UTR inh: 2; BaF3 parental 2: -2; JAK2V617F conf: 5

What do the screens show for `CCCn1c(SCC(=O)NNC(=O)c2ccc(C)cc2)nnc1C(C)C`?
IEC-6 cytotox: -1; KLF5 inhibitor: -34; aSyn UTR inh: 0

How did CCN1C(=O)[C@H]2[C@@H](c3ccc(-c4ccc(OC)cc4)cc3)N3CCC[C@@]3(C(=O)OC)[C@H]2C1=O do in these assays?
aSyn UTR inh: -21

What do the screens show for `COc1cccc(/C=N/Nc2ncnc(N)c2[N+](=O)[O-])c1OC`?
Ba/F3 V617F tox: 2; APP 5UTR inh: -86; IEC-6 cytotox: 0; KLF5 inhibitor: -23; BaF3 parental: 4; aSyn UTR inh: 27

How did CCOC(=O)/C=C/S(=O)(=O)c1ccc(NC(C)=O)cc1 do in these assays?
Ba/F3 V617F tox: 58*; APP 5UTR inh: 74*; IEC-6 cytotox: 5; KLF5 inhibitor: -15; BaF3 parental: 4; aSyn UTR inh: -58; BaF3 parental 2: 21; JAK2V617F conf: 24*

Results for CCOC(=O)c1[nH]c(C)c(C(=O)NC2CCCCC2)c1C ?
Ba/F3 V617F tox: 100*; APP 5UTR inh: 0; IEC-6 cytotox: 6; KLF5 inhibitor: -40; BaF3 parental: 6; aSyn UTR inh: 11; BaF3 parental 2: -5; JAK2V617F conf: -21

Results for CCOC(=O)c1ccccc1NC(=O)N[C@@H](C)C(=O)OC ?
Ba/F3 V617F tox: -2; APP 5UTR inh: 15; IEC-6 cytotox: -1; KLF5 inhibitor: -13; BaF3 parental: -1; aSyn UTR inh: 12

Results for Cc1ccc(S(=O)(=O)N2CCN(C(=O)COC(=O)c3cnc(C)cn3)CC2)c(C)c1 ?
aSyn UTR inh: -10

How did Cc1cccc(C)c1OCc1cc(C(=O)NCc2cn(C)nc2C)no1 do in these assays?
IEC-6 cytotox: -1; KLF5 inhibitor: -61; aSyn UTR inh: -24

How did Cc1cc(C)cc(OCC(=O)O/N=C(\N)c2cccnc2)c1 do in these assays?
Ba/F3 V617F tox: 35*; IEC-6 cytotox: -2; KLF5 inhibitor: -18; BaF3 parental: 4; aSyn UTR inh: -6; BaF3 parental 2: -2; JAK2V617F conf: -3

Results for Cc1ccc2nc(C)cc(Nc3ccc([N+](=O)[O-])cc3)c2c1 ?
Ba/F3 V617F tox: 38*; APP 5UTR inh: 19; IEC-6 cytotox: 6; KLF5 inhibitor: 5; BaF3 parental: 4; aSyn UTR inh: 10; BaF3 parental 2: 1; JAK2V617F conf: 82*
